# Assay results from PubChem BioAssay (NCATS).
# Records with an inconclusive call do not appear. A number with no mark means an inactive call. The source made the active and inactive calls. Calls follow the shape of the dose curve; as a rule, active = well fitted curve in the direction sought with a large enough effect; inconclusive = small, poorly fitted or top-dose-only effect, or another doubt; inactive = no such curve, though single readings can be large; an effect the other way counts as inactive or inconclusive.
# Test: qHTS of pediatric cancer cell lines to identify multiple opportunities for drug repurposing: Primary screen for RD cells (AID 1347104); also: nearly all actives have a fitted effect of over 55% in size;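 as to activity change, negative = cytotoxic: plate controls were DMSO for no effect and bortezomib for full effect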
# Conditions: RD rhabdomyosarcoma viability, CellTiter-Glo luminescence, 48 h; series mostly up to 46 µM; activity change, negative = cytotoxic: at the top concentration
# Procedure, shortened: (§1)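 Quantitative HTS format: each compound titrated (MIPE 11 points from 0.78 nM, NPC 8 points from 0.59 nM) onto cells plated 5 hours earlier. After 48 h at 37 degrees C, CellTiter-Glo luminescence was recorded.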
# Potency is read from the fitted curve at half-maximal effect.
SMILES,Potency,"activity change, negative = cytotoxic [%]"
CCNC(=O)c1cc2c(-c3cc(OCCN4CCCC4)c(Cl)cc3Cl)nc(N)nc2s1,1.48 µM (active),
Cc1ccc2nc(NCCN)c3ncc(C)n3c2c1,13.2 µM (active),
CC(C)(O)[C@H]1CC[C@@](C)([C@H]2[C@@H](O)C[C@@]3(C)[C@@H]4C[C@H](O[C@@H]5O[C@H](CO)[C@@H](O)[C@H](O)[C@@H]5O)[C@H]5C(C)(C)[C@@H](O[C@@H]6OC[C@@H](O)[C@H](O)[C@@H]6O)CC[C@@]56C[C@@]46CC[C@]23C)O1,,5.62
CC(C(C)N1CC(=O)NC(=O)C1)N1CC(=O)NC(=O)C1 (centres undefined),,-17.3
CC(=O)OC[C@@H]1O[C@@H](n2ccc(=O)[nH]c2=O)[C@H](OC(C)=O)[C@H]1OC(C)=O,,-14
Cc1cnc(NC(=O)Nc2cc(Br)c(C)cc2OC[C@@H]2CNCCO2)cn1,,-6.86
O=S(=O)(O)CCSSCCS(=O)(=O)O,,8.63
CON=C(C(=O)N[C@@H]1C(=O)N2C(C(=O)O)=C(CSC(=O)c3ccco3)CS[C@H]12)c1csc(N)n1,,7.07
Nc1ncn([C@@H]2O[C@H](CO)[C@@H](O)[C@@H]2O)c(=O)n1,5.9 µM (active),
C[C@]12C=CC(=O)N[C@@H]1CC[C@H]1[C@H]3CC[C@@H](C(=O)Nc4cc(C(F)(F)F)ccc4C(F)(F)F)[C@@]3(C)CC[C@@H]12,,-17.9

# Test: qHTS of pediatric cancer cell lines to identify multiple opportunities for drug repurposing: Primary screen for MG 63 (6-TG R) cells (AID 1347105); also: nearly all actives have a fitted effect of over 50% in size; as to activity change, negative = cytotoxic: % is scaled to controls: 0 for no effect and ±100 for the full control effect
# Conditions: MG 63 (6-TG R) viability, CellTiter-Glo, 48 h; series mostly up to 46 µM; activity change, negative = cytotoxic: at the top concentration
# Procedure, shortened: as §1
SMILES,Potency,"activity change, negative = cytotoxic [%]"
O=C(Nc1nnc(-c2ccco2)o1)c1cc(-c2ccccc2)nc2ccccc12,14.8 µM (active),
OCC(O)C(O)C(O)CO (centres undefined),,-27.7
C[C@H]1[C@@H](OC(=O)CCC(=O)O)O[C@@H]2O[C@@]3(C)CC[C@@H]4[C@H](C)CC[C@@H]1[C@@]24OO3,18.7 µM (active),
Cc1cnc(Nc2ccc(CN3CCOCC3)cc2)nc1Nc1cccc(S(=O)(=O)NC(C)(C)C)c1,3.72 µM (active),
OC[C@@H](O)[C@@H](O)[C@H](O)[C@@H](O)CO,,1.24
COC(=O)[C@@H]1[C@H]2C[C@@H]3c4[nH]c5ccccc5c4CCN3C[C@@H]2CC[C@@H]1O,,-19.7
C=C(C)[C@@H]1CC[C@]2(C(=O)O)CC[C@]3(C)[C@H](CC[C@@H]4[C@@]5(C)CC[C@H](O)C(C)(C)[C@@H]5CC[C@]43C)[C@@H]12,,-20.1
CC(C)C[C@H](NC(=O)[C@@H](NC(=O)c1cccc(-c2ccccc2)n1)[C@@H](C)O)B(O)O,0.0296 µM (active),
C[N+](C)([O-])CCNc1ccc(NCC[N+](C)(C)[O-])c2c1C(=O)c1c(O)ccc(O)c1C2=O,,-27.2
CCN(C(=O)c1c(O)c2c(Cl)cccc2n(C)c1=O)c1ccccc1,,-21.3
CC(C)(O)CC[C@@H](O)[C@](C)(O)[C@H]1CC[C@@]2(O)C3=CC(=O)[C@@H]4C[C@@H](O)[C@@H](O)C[C@]4(C)[C@@H]3CC[C@]12C,,-24.5
CCS(=O)(=O)Nc1ccc2[nH]c(O)c(C(=Nc3ccc(CN4CCCCC4)cc3)c3ccccc3)c2c1,5.9 µM (active),
CCCCOc1ccc(C(=O)Nc2ccc(F)cc2F)cc1,,4.68
CC[C@H]1OC(=O)[C@H](C)[C@@H](O[C@H]2C[C@@](C)(OC)[C@@H](O)[C@H](C)O2)[C@H](C)[C@@H](O[C@@H]2O[C@@H](C)C[C@H](N(C)C)[C@@H]2O)[C@](C)(O)C[C@@H](C)C(=O)[C@H](C)[C@@H](O)[C@]1(C)O,,-19.4
CC(Cc1ccc(O)c(O)c1)(NN)C(=O)O (centres undefined),,-18.7
CCNC(=O)c1cc2c(-c3cc(OCCN4CCCC4)c(Cl)cc3Cl)nc(N)nc2s1,14.8 µM (active),
Cc1ccc2nc(NCCN)c3ncc(C)n3c2c1,18.7 µM (active),
CC(=O)O[C@H]1C[C@@H]2CC[C@H]3[C@H]4C[C@H]([N+]5(C)CCCCC5)[C@@H](OC(C)=O)[C@@]4(C)CC[C@@H]3[C@@]2(C)C[C@H]1N1CCCCC1,,-2.12
CC(C)(O)[C@H]1CC[C@@](C)([C@H]2[C@@H](O)C[C@@]3(C)[C@@H]4C[C@H](O[C@@H]5O[C@H](CO)[C@@H](O)[C@H](O)[C@@H]5O)[C@H]5C(C)(C)[C@@H](O[C@@H]6OC[C@@H](O)[C@H](O)[C@@H]6O)CC[C@@]56C[C@@]46CC[C@]23C)O1,,9.83
O=C(Nc1ccc(Oc2ccnc3[nH]ccc23)c(F)c1)c1cccn(-c2ccc(F)cc2)c1=O,,-24.4
CC(=O)OC[C@@H]1O[C@@H](n2ccc(=O)[nH]c2=O)[C@H](OC(C)=O)[C@H]1OC(C)=O,,-5.44
CC(=CC(=O)Nc1ccccc1C(=O)O)c1ccc2ccccc2c1,,-28.7
Cn1cnc2c(F)c(Nc3ccc(Br)cc3F)c(C(=O)NOCCO)cc21,,-34.9
O=S(=O)(O)CCSSCCS(=O)(=O)O,,-7.48
CON=C(C(=O)N[C@@H]1C(=O)N2C(C(=O)O)=C(CSC(=O)c3ccco3)CS[C@H]12)c1csc(N)n1,,-7.25
C[C@@]12C[C@@]3(O)O[C@@H](O1)[C@]1(COC(=O)c4ccccc4)[C@@H]3C[C@@]12O[C@@H]1O[C@H](CO)[C@@H](O)[C@H](O)[C@@H]1O,,-17.7
CC(=O)C1=C(O)C=C2Oc3c(C(C)=O)c(O)c(C)c(O)c3C2(C)C1=O (centres undefined),,8.16
Nc1ncn([C@@H]2O[C@H](CO)[C@@H](O)[C@@H]2O)c(=O)n1,,-13.8
CC(=O)O[C@@]12CO[C@H]1C[C@H](O)[C@@]1(C)C(=O)[C@H](O)C3=C(C)[C@@H](OC(=O)C(O)[C@@H](NC(=O)OC(C)(C)C)c4ccccc4)C[C@@](O)([C@@H](OC(=O)c4ccccc4)[C@@H]21)C3(C)C (some centres undefined),,-42.9
